Assay outcomes (PubChem BioAssay)
PK Bst – alters activity of Bacillus stearothermophilus pyruvate kinase; purified pyruvate kinase, luminescence ATP production; ribose 5-phosphate activator present at AC10; Potency, µM; 1.2% of 51,000 active; in the data active means potency below about 11 µM; inconclusive means mostly about 12 µM to 25 µM;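 the screen sought inhibitors and activators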;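 further: scaled between full activation by ribose 5 phosphate and full inhibition by luteolin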
GBA activity – modulators of human glucocerebrosidase; P04062; purified enzyme, resorufin glucoside fluorescence (screen aimed at inhibitors), 20 min; Potency, µM; 1.1% of 48,000 active; AID 360; in the data active means potency below about 15 µM; inconclusive means mostly about 16 µM to 33 µM;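 further: the screen sought inhibitors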
Target sequence (P04062 whole entry, looked up): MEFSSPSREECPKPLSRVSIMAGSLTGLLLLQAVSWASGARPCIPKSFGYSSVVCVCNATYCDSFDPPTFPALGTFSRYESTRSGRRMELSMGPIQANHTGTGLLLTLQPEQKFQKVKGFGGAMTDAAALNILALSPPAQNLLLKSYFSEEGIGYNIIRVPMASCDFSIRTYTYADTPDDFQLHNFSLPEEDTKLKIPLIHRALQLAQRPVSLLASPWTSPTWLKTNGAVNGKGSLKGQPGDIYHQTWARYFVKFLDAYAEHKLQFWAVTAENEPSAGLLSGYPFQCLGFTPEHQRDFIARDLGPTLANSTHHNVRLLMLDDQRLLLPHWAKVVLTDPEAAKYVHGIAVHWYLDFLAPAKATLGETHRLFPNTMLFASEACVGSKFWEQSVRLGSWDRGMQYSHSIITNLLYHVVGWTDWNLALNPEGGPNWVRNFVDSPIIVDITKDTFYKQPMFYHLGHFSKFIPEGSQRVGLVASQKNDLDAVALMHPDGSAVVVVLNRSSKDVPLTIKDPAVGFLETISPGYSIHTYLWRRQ
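Wild-type enzyme at 0.2 nM final in 50mM citric acid/KH2PO4, 10mM sodium taurocholate, 0.01% tween-20, pH 5.9, with resorufin beta-D-glucopyranoside at 30 uM final. Compounds titrated, 20 min at RT, red fluorescence read; AC50 from titration.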
* marks the source's active call; other numbers are inactive results. The list is not random: actives were taken first. Their share in the collection is about 2.3%. Potency means the concentration at half of the fitted maximal effect.

For c1ccc(Cn2nnnc2C(c2cccnc2)N2CCN(c3ccccc3)CC2)cc1 (stereo not given) the results were PK Bst >57 and GBA activity >76.9.
Screening O=C(Nc1ccc(Br)c2cccnc12)c1ccc(Cn2cc(Cl)cn2)o1 returned PK Bst >57 and GBA activity 9.25*.
For NS(=O)(=O)c1ccc(NC(=O)COC(=O)CCNC(=O)NC23CC4CC(CC(C4)C2)C3)cc1 the results were PK Bst >57.
CN(C)CCCN1C(=O)C(O)=C(C(=O)c2cccs2)C1c1ccccn1 (stereo not given) was read as PK Bst >57 and GBA activity >76.9.
COc1ccc(-c2ccc(-c3noc(C)n3)c(OC)n2)cc1 was read as PK Bst >57 and GBA activity >76.9.
Cn1c(=O)[nH]c(=O)c2c1nc(N1CCCCCC1)n2CCN1CCCCCC1 was read as PK Bst >57 and GBA activity 11.3*.
For COc1ccccc1-c1nn2c(-c3ccco3)nnc2s1 the results were PK Bst 8.25*.
Screening CCCCOc1ccc(OCCCC)c2c1NC1(N2)C(=O)N(C(C)=O)c2ccccc21 returned PK Bst >57 and GBA activity 6.12*.
For COc1ccc(Nc2cc(C(=O)NCCCN3CCN(C)CC3)c3ccccc3n2)c(OC)c1 the results were GBA activity >76.9.
Screening N=c1c2c3c(sc2ncn1CCN1CCOCC1)CCCCC3 returned PK Bst >57 and GBA activity inconclusive.
For CCCCCOC(=O)CSc1nnc(-c2ccccc2)c(=O)[nH]1 the results were PK Bst >57 and GBA activity >76.9.
N#Cc1ccc(-c2nnnn2-c2ccc3c(c2)OCO3)cc1 was read as PK Bst >57 and GBA activity 14.8*.
`Clc1ccc(Cn2ncc3c(NCc4ccco4)ncnc32)c(Cl)c1` gave PK Bst >57 and GBA activity inactive.
Cc1ccc(C(=O)/C=C/Nc2cccc(O)c2)cc1 was read as PK Bst 1.26*.
Cc1cccc(N2CCN(C(=O)CCn3c(=S)[nH]c4cc5c(cc4c3=O)OCO5)CC2C)c1 (stereo not given) was read as PK Bst >57.
`O=C(CSc1nnc(CNc2ccccc2)o1)N1CCc2ccccc21` gave PK Bst >57 and GBA activity >76.9.
For O=C(c1ccco1)N1CCN(C(=O)C2CCCc3c2[nH]c2ccc(Cl)cc32)CC1 (stereo not given) the results were PK Bst >57 and GBA activity >76.9.
Screening COc1cccc(NC(=O)N2CCCC2C(=O)NC2CC2)c1 (stereo not given) returned PK Bst >57 and GBA activity >76.9.
`CC(=O)N(C)c1nc(-c2ccc(Cl)cc2)cs1` gave PK Bst >57 and GBA activity >76.9.
Oc1ccc(-c2[nH]ncc2-c2cccc3cccnc23)c(O)c1 was read as PK Bst 5.88* and GBA activity >76.9.
`Oc1ccccc1C1=Nc2nc3ccccc3n2C(c2ccccc2)C1` (stereo not given) gave GBA activity 14.9*.
For Cc1cc2n(n1)C(c1ccc(O)cc1)Nc1ccccc1-2 (stereo not given) the results were PK Bst inconclusive and GBA activity >76.9.
`O=S1(=O)c2cccc3cccc(c23)N1Cc1ccc(-c2nnco2)cc1` gave PK Bst 1.53* and GBA activity inconclusive.
Screening Cc1ccc(C)c(OCCCC(=O)Nc2ccc(N3CCOCC3)cc2)c1 returned PK Bst >57 and GBA activity >76.9.
For COCCCNC(=O)CCC(=O)Nc1ccc2nc(N3CCOCC3)cc(C)c2c1 the results were PK Bst >57 and GBA activity 6.8*.
CCCNS(=O)(=O)c1ccc(OCC(=O)NCc2ccc3c(c2)OCO3)cc1 was read as PK Bst >57 and GBA activity >76.9.
CCCOC(=O)CSC1=C(C#N)C(c2ccccc2OC)C(C#N)C(=O)N1 (stereo not given) was read as PK Bst >25.6.
Screening CCCCN1CC(COc2ccccc2)OC1=O (stereo not given) returned PK Bst >57 and GBA activity >76.9.
Cc1ccc(-c2nc(-c3ccccn3)no2)cc1Cl was read as PK Bst 0.536* and GBA activity >76.9.
Screening CCN(CC)C(=O)CSc1nc2ccccc2c(=O)n1CCC(=O)NCc1ccc(F)cc1 returned PK Bst >57 and GBA activity >76.9.
Screening O=C(Nn1nnnc1Nc1ccccc1)C12CC3CC(CC(C3)C1)C2 returned PK Bst >57 and GBA activity inactive.
For CC(C)c1ccc(NC(=O)C2CC(=O)N=C(N)S2)cc1 (stereo not given) the results were PK Bst >57 and GBA activity 3.77*.
`COc1ccc(OC)c(C2C(C(=O)Nc3cccnc3)=C(C)NC3=C2C(=O)CCC3)c1` (stereo not given) gave PK Bst >57 and GBA activity >76.9.
COc1ccc(C2=Nn3c(nnc3-c3ccccn3)SC2)cc1OC was read as PK Bst >25.6.
Screening Oc1ccc(Nc2nc(-c3ccc(O)cc3)cs2)cc1 returned PK Bst 7.96* and GBA activity inactive.
